# Compound activity (PubChem BioAssay)
# VP16 counter = counter-screen for ROR gamma inhibitors: Gal4-VP16 reporter | Drosophila S2 Gal4-VP16 UAS-luciferase, luminescence, 20 h | Potency, µM (doses to about 53.6 µM), actives largely listed as inhibitors | hit rate 3.5% among 310,000 | AID 2546;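 further: Gal4-VP16 expression switched on by copper sulfate through the metallothionein promoter; nearly all actives have a fitted effect of over 50% in size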
# GLP1R cytotox = cytotoxicity in counter-screen for GLP-1R inverse agonists; AID 624418; Potency, µM (highest dose often 38.3 µM), actives largely listed as inhibitors; HEK293 cAMP-luciferase reporter cells, luminescence, 24 h; hit rate 0.13% among 410,000;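 further: loss of luciferase light is scored as toxicity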
#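 1536-well qHTS counterscreen of the MLSMR; 200 cells/uL, 12 h pre-incubation, 23 nL cpd, 24 h at 37 deg C 5% CO2, luciferase detection reagent, 12 min RT, luminescence. Inhibition = undesired.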
# GLP1R ag = agonists of human GLP-1 receptor | hit rate 0.007% among 380,000 | P43220 | HEK293 GLP-1R CRE-luciferase, luminescence, 4-6 h; cells express a hypersensitive GLP-1R form | Potency, µM (top dose mostly 45.6 µM), actives largely listed as activators | AID 624172
# RORgamma inh = blocks mouse ROR gamma transcriptional activity; Potency, µM (titrated, usually from 53.6 µM), most hits filed as inhibitors; Drosophila S2 Gal4-RORgamma UAS-luciferase reporter, 20 h; P51450; hit rate 5.4% among 310,000; further: nearly all actives have a fitted effect of over 60% in size
# Target sequence (P51450 whole entry, looked up, the tested form may be a part): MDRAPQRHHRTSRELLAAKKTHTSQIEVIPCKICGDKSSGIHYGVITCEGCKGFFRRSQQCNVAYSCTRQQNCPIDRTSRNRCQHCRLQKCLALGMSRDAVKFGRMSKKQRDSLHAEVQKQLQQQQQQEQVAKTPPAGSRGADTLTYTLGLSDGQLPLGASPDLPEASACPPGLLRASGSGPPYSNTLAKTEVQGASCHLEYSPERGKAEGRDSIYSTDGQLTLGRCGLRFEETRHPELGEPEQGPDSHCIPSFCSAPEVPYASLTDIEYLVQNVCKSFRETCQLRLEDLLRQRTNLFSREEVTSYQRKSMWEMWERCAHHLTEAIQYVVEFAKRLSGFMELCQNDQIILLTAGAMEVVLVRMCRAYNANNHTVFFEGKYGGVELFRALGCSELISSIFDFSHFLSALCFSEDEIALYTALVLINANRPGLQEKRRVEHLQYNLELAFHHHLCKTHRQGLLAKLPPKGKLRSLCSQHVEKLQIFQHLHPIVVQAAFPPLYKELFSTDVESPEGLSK
#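 A Gal4/UAS one-hybrid system in insect cells: metallothionein-promoter Gal4–ROR gamma fusion plus Photinus luciferase reporter. Copper sulfate 700 uM final, 20 hr ambient incubation, luminescent detection after 10 min with reagent.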
# GLP1R inv ag = inverse agonists of human GLP-1 receptor. P43220. HEK293 GLP-1R CRE-luciferase, luminescence, 24 h; GLP-1R form is constitutively active. Potency, µM (highest dose often 38.3 µM), usual class: inhibitors. hit rate 1.6% among 410,000; further: nearly all actives have a fitted effect of over 55% in size
#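 Assay principle: reduced luminescence from a cAMP-responsive reporter in HEK293 cells co-expressing a constitutively active GLP-1R. Conditions: 24 hr compound incubation, 37 deg C, 5% CO2.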
# Numbers stand for hits; – = inactive; ? = inconclusive; · = no result given; [ ] = remark or other dose. A selection: hits, their analogues and other compounds. The true share with any hit is near 5.9%. The call rests on the fitted dose curve; in most records, active means well fitted curve in the direction sought with a large enough effect; inconclusive means small, poorly fitted or top-dose-only effect, or another doubt; inactive means no such curve, though single readings can be large; an effect the other way counts as inactive or inconclusive.
SMILES,VP16 counter,GLP1R cytotox,GLP1R ag,RORgamma inh,GLP1R inv ag
CN(C)CCCN(C(=O)CCOc1ccccc1)c1nc2ccc(F)cc2s1,7.9µM,10µM,–,10µM,?
CCN(CC)S(=O)(=O)c1ccc(C(=O)Nc2ccc(Cc3ccncc3)cc2)cc1,3.55µM,?,–,5.62µM,?
CC(C)(C)c1ccc(OCCCC(=O)NNC(=O)c2ccccc2O)cc1,·,–,–,·,12.6µM
Cc1cccc(NC(=S)N2CCN(c3ccc(F)cc3)CC2)c1,?,–,–,8.9µM,?
C/C=N\NC(=O)COc1cc(C)ccc1C,–,–,–,13µM,–
Cn1c(=O)c2c(nc(CN3CCN(c4ccccc4)CC3)n2CCCc2ccccc2)n(C)c1=O,·,–,–,·,–
NC(=O)CC(NC(=O)c1cccc(Br)c1)c1ccc(N2CCC(Br)CC2)c([N+](=O)[O-])c1 (configuration not stated),?,–,–,–,–
CN(C)/C=C/C(=O)c1ccc(Cl)cc1,–,–,–,?,–
Cc1ccc(-n2cccc2/C=C2\C(=N)N3N=C(c4ccco4)SC3=NC2=O)cc1,–,–,–,–,–
COc1cc(/C=N/n2cnnc2)ccc1OC(=O)c1cccnc1,11µM,–,–,?,–
O=[N+]([O-])c1cc2c(cc1/C=N/Nc1nc(Nc3ccccc3)nc(N3CCCCC3)n1)OCO2,–,–,–,3.2µM,–
COc1ccc(CNC(=O)C2(c3ccc(Cl)cc3)CC2)cc1,–,–,–,–,10µM
CC(C)Cn1c([N+](=O)[O-])nc2c1c(=O)[nH]c(=O)n2C,?,–,–,8.9µM,?
COc1ccccc1N1CCN(C(=O)c2c(C)oc3ncn(C)c(=O)c23)CC1,·,–,·,·,–
COc1ccc(NC(=O)CC2C(=O)N(c3ccc(C)cc3)C(=O)N2Cc2ccc(C)cc2)cc1 (configuration not stated),·,–,·,·,–
Cc1ccc(-c2onc(C)c2C)cc1S(=O)(=O)N1CCCCC1,·,–,·,·,–
COC(=O)C/C=C1\c2ccccc2[C@H](OC)[C@H]1C,–[10 µM],·,·,–[10 µM],·
c1ccc(C2=NNC(c3ccco3)=Nc3ccccc32)cc1,–,–,–,?,?
COC(=O)c1sccc1NC(=O)c1c(F)c(F)c(F)c(F)c1F,·,–,–,·,–
S=C1Nc2ccccc2Sc2ccc(Cl)cc21,2.8µM,–,–,1.8µM,–
CC(C)COc1cccc(C(=O)NC(=S)Nc2cccc(NC(=O)c3ccccc3Cl)c2)c1,5.6µM,–,–,6.3µM,–
Oc1ccc(/C=N/Nc2nc(-c3cccnc3)nc3ccccc23)c(O)c1,11.2µM,?,–,?,?
C[C@@H](C(=O)NCc1nc2ccccc2[nH]1)[C@@H]1C[C@@]1(C)[C@@H](NC(=O)OCc1ccccc1)c1ccccc1,–,·,·,–,·
COc1ccc(N(Cc2ccccc2)C(=O)c2nc(S(C)(=O)=O)ncc2Cl)cc1,·,?,·,·,10µM
Cc1cc(N2CCCCC2)n2nc(C)c(-c3ccccc3)c2n1,–,–,–,–,?
SMILES,VP16 counter,GLP1R cytotox,GLP1R ag,RORgamma inh,GLP1R inv ag
CC(C)(C)c1ccc(-c2noc(C(=O)NN)n2)cc1,–,–,–,10µM,–
Cc1cccc(NC(=O)Nc2cccc(C)n2)n1,–,–,–,?,–
Cc1cc(C(=O)COC(=O)c2nccnc2N)c(C)n1C,?,–,–,10µM,?
O=[N+]([O-])c1cccc(-c2n[nH]c(=S)n2-c2ccccc2)c1,–,–,–,7.1µM,–
CC(C)c1ccc(NS(=O)(=O)c2ccc3nc(-c4ccccc4)[nH]c3c2)cc1,·,–,·,·,?
COc1ccc(/C=C/C(=O)C2(O)CCCCC2)cc1,–,?,–,–,10µM
c1ccc(C2CC(c3cccs3)=NN2c2ccccc2)cc1 (configuration not stated),–,–,–,–,10µM
Cc1ccc(-n2nc3c(N4CCC(C(=O)NCc5ccccc5C)CC4)nnc(C)c3c2C)cc1,?,?,–,13µM,?
COc1ccc(C(=O)N/N=C/c2sc(N3CCOCC3)nc2-c2ccccc2)cc1OC,–,–,–,2.82µM,–
O=C(N/N=C/C1CC=CCC1)c1ccccc1O (configuration not stated),?,–,–,11µM,–
CCCCN1C(N)=NC[C@@H]1c1ccccc1,·,–,–,·,–
COc1ccc(-c2nsc(NC(=O)c3oc4cc(C)c(C)cc4c3C)n2)cc1,·,–,·,·,–
Cc1cc(C)c(NC(=O)Cn2c(=O)oc3cc(S(=O)(=O)N4CCCCCC4)ccc32)c(C)c1,·,–,·,·,?
c1ccc(C(OC2CCCN(CCc3ccc4c(c3)OCO4)C2)c2ccccc2)cc1 (configuration not stated),–,·,–,–,·
NC(=O)[C@H]1O[C@@H](O)[C@H](O)[C@@H](O)[C@@H]1O,–,·,–,–,·
Cc1nn(CCC#N)c2nc(-c3ccccc3)cc(C(F)(F)F)c12,–,–,–,–,?
COc1ccc(NC(=O)/C(Cl)=C(/Cl)S(=O)(=O)Cc2ccccc2)cn1,3.2µM,?,–,?,?
Cc1ccc(S(=O)(=O)C(CNC(=O)C(=O)NCc2ccc(Cl)cc2)c2cccs2)cc1 (configuration not stated),·,–,·,·,–
O=C1C=C(CO)OCC1=O,·,·,–,·,·
CCN(CC)c1ccc(/C=N/NC(=O)c2c(-c3ccccc3)noc2C)cc1,?,–,–,11µM,?
COc1c(C)cccc1C(=O)NC(=S)Nc1cccc2nsnc12,–,–,–,–,–
CCOc1ccccc1N1CCN(C(=O)Nc2ccc(F)c(Cl)c2)CC1,–[0.365 µM],–,–,–,–
COc1ccc(OC)c(Nc2c3c(nc4ccccc24)CCC3)c1,–,?,?,–,?
COCOc1ccc(Br)cc1C(=O)[C@H]1O[C@H]1c1cccc(OC)c1,–[10 µM],·,·,–[10 µM],·
Cc1nn(-c2ccc(C(=O)Nc3nnc(C4CC4)s3)cc2)c(C)c1Cl,–,–,–,–,–
Cc1cc2oc(=O)c(CC(=O)NCCc3ccccc3)c(C)c2c2occ(C(C)(C)C)c12,·,–,·,·,10µM
Cc1cc(/C=N\NC(=O)COc2cccc3cccnc23)c(C)n1-c1ccccc1,–,–,–,–,–
Cc1cccc(-c2cc3c(nn2)-c2ccccc2C3=O)c1,?,–,–,–,–
